The structures appear in SMILES notation. Hit rate of the full screen: of about 96,000 compounds, about 19,000 (20%) were called active. Only a sample is shown. Unmarked numbers belong to inactive results.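 Rule for the calls: active = blocking of liver enzyme CYP2C9 beyond about 50% at 5 µM (limit read from the data); inactive = the rest.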

As usually defined, the inhibition is the relative decrease from the control value, in per cent.

The target in this assay is Cytochrome P450 2C9 (Homo sapiens) (UniProt P11712). Description: blockers of cytochrome P450 2C9 activity – biochemical, luminescence, ADME assay, primary screen (AID 777). Conditions: CYP2C9 Supersomes, luciferin-H conversion, at 5 µM, hits give high values.
Chain of Cytochrome P450 2C9 (Homo sapiens) (P11712 whole entry, looked up): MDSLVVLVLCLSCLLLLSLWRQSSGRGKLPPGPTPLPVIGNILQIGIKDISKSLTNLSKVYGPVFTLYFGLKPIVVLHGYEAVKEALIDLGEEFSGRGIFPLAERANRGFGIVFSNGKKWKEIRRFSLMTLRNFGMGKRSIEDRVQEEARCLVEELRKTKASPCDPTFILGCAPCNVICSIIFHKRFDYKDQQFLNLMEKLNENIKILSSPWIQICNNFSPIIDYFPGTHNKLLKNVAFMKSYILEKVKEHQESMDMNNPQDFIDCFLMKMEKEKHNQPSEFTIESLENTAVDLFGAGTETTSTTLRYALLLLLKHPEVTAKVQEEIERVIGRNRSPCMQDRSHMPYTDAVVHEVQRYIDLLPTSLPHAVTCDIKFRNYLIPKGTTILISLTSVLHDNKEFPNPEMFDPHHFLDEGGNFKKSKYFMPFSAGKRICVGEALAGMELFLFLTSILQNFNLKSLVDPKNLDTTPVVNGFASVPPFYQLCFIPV
`CCN=C1SC(CC(=O)Nc2ccc(C)cc2)C(=O)N1CC` (stereo unspecified): the inhibition is -8.7%.

With `Cc1oc2nc(SCC(=O)NCc3cccnc3)nc(N)c2c1C`, the inhibition was 14.4%.

Consider `Cc1ccc(C(=O)NCC(=O)O)cc1S(=O)(=O)N1CCCCC1`, for which the inhibition was 3.8%.

With `COc1ccc(C2CC(c3ccc(C)cc3)Nc3ncnn32)cc1` (stereo unspecified), the inhibition is 65.4% (active).

Take `CCN(CC)c1ccc(C(=O)OCC(=O)c2ccco2)cc1`: the inhibition was -26.4%.

With `Cc1ccccc1-c1nc(CS(=O)(=O)CC(=O)N2CCc3ccccc3C2)c(C)o1`, the inhibition is 72.4% (active).

As for `COC(=O)CN(C(=S)Nc1ccc(Cl)cc1)C1CC(=O)N(c2ccc(OC)cc2)C1=O` (stereo unspecified), the inhibition was 43.6%.

`N#Cc1ccsc1NC(=O)CN1CCCCC1`: the inhibition was -15.3%.

Turning to `CC1Cc2ccccc2N1C(=O)Cn1cnc2ccccc2c1=O` (stereo unspecified), the inhibition is 34.6%.

On to `Cc1nn(-c2ccccc2)c2sc(C(=O)N(Cc3ccco3)C(C)C(=O)NC(C)(C)C)cc12` (stereo unspecified), for which the inhibition is 65.2% (active).

For the compound `CCc1ccc(CNC(=O)C2CCCN(c3nc4ccccc4o3)C2)cc1` (stereo unspecified), the inhibition is 45%.

In the case of `CCNS(=O)(=O)c1ccc(NC(=O)Nc2cccc(OC)c2)cc1`, the inhibition was 59.5% (active).

Regarding `COc1ccc(CNC(=O)CCn2cccc2)cc1`, the inhibition was 20.4%.

As to `NC(=O)C1CCN(C2OC(=O)c3ccccc32)CC1` (stereo unspecified), the inhibition was -3.4%.

In the case of `Cc1ccc(C(=O)N2CCCCCC2)cc1Br`, the inhibition was -23.3%.

Regarding `O=C(NCCCCO)C(F)(F)C(F)(F)C(F)(F)C(=O)NCCCCO`, the inhibition was -24.7%.

Turning to `COc1cc(OC)nc(NC(=O)CCl)n1`, the inhibition is -14.2%.

Consider `CCOc1c2ccc(C(=O)NCc3ccc4c(c3)OCO4)cc2nn1C`, for which the inhibition was 41.4%.

For `CCCCOC(=O)Cn1c(=N)n(CCN(CC)CC)c2ccccc21`, the inhibition is -37.7%.

`CCOC(=O)N1CCC(O)(c2cc(C)c(C)cc2C)CC1`: the inhibition was 67.1% (active).

Regarding `COc1ccc(C(CNC(=O)c2cccnc2SC)N2CCOCC2)cc1` (stereo unspecified), the inhibition is 6.9%.

As to `O=C(O)CSCC(=O)Nc1cccc(C(F)(F)F)c1`, the inhibition was 18.9%.

In the case of `O=C(Nc1ccc(Br)cc1)c1cccc(NC(=O)C2C3CC4OC(=O)C2C4C3)c1` (stereo unspecified), the inhibition was 66.4% (active).

Regarding `c1ccc2c(CSCc3nc4ccccc4[nH]3)cccc2c1`, the inhibition was 85.1% (active).

As to `Cn1ncc(Br)c1C(=O)NCc1cccs1`, the inhibition is 1.5%.

Regarding `CON(C)S(=O)(=O)c1ccc2c(c1)NC(=O)C1CCCN21` (stereo unspecified), the inhibition is 44%.

Turning to `Cc1[nH]c2ccccc2c1C(=O)COC(=O)C(C)C`, the inhibition was -5%.

As to `FC(F)(F)c1nnc2ccc(N3CCN(c4ccccc4)CC3)nn12`, the inhibition was 27.4%.

Consider `CSc1cc(C)n(-c2ccccc2C)c(=S)c1C(C)=O`, for which the inhibition is 14.1%.

For the compound `Cc1ccc2oc(=O)c3cnn(CC(=O)N(Cc4ccco4)C4CCCCC4)c3c2c1`, the inhibition is 19.5%.

On to `Cc1c(C(=O)CN2CCOCC2)[nH]c2ccccc12`, for which the inhibition is -15.8%.

On to `O=C(Nc1ccccc1N1CCCCC1)c1cccc(F)c1`, for which the inhibition was 1.2%.

As for `CCOC(=O)c1cnc(SC)nc1Sc1ccc(Cl)cc1Cl`, the inhibition was 81.5% (active).

`NC(=O)CCCC1=NS(=O)(=O)c2ccccc2N1`: the inhibition is 4.2%.

Take `CCOC(=O)C1CCN(C(=O)C2CCN(S(=O)(=O)N3CCCC3)CC2)CC1`: the inhibition is 20.7%.

`COc1ccc(Oc2coc3cc(OC(=O)c4cncc(Br)c4)ccc3c2=O)cc1`: the inhibition is -54.5%.

Consider `CCOC(=O)C1CCN(C(=O)Cc2c(C(=O)O)[nH]c3ccccc23)CC1`, for which the inhibition is 5.4%.

Turning to `O=C(c1ccc(=O)[nH]c1)N(Cc1ccco1)C1(C(=O)NC2CCCCC2)CCCCC1`, the inhibition was -8.6%.

`FC(F)(F)c1cccc(-c2cc3ccccc3nc2N2CCCC2)c1`: the inhibition was 11.5%.

Take `O=C(Nc1nsc(-c2ccccc2)n1)c1ccncc1`: the inhibition was 45.7%.

Turning to `Cc1ccc(-c2nc(CS(=O)CC(=O)N3CCN(c4ncccn4)CC3)c(C)o2)cc1` (stereo unspecified), the inhibition was 79% (active).

On to `Cc1ccc(NC(=O)N2CCC(c3nc4c(nnn4Cc4c(F)cccc4Cl)c(=O)[nH]3)CC2)cc1`, for which the inhibition was 87.7% (active).

Consider `O=S(=O)(NCc1ccccc1Cl)c1cnc[nH]1`, for which the inhibition is 28.8%.

On to `COc1cc(C2C(C(=O)c3ccc(C)o3)=C(O)C(=O)N2Cc2cccnc2)ccc1O` (stereo unspecified), for which the inhibition is 19.4%.

On to `N#Cc1c(/N=C/N2CCCC2)oc(-c2ccccc2)c1-c1ccccc1`, for which the inhibition is 79.9% (active).

Regarding `COc1ccccc1N1CCN(Cc2nnnn2CCc2ccccc2)CC1`, the inhibition is 75% (active).

Consider `CCOC(=O)c1c(NC(=O)/C=C/c2ccco2)sc(C)c1C`, for which the inhibition is -4%.

As to `CCNC(=S)NNC(=O)Cc1ccccc1`, the inhibition was 1.3%.

As for `Brc1cccc(-c2nnc3n2CCC3)c1`, the inhibition was -21.9%.

In the case of `CCN(Cc1ccccc1)C(=O)CSc1nc(C)cc2c1C(=O)OC2`, the inhibition was -130%.

For the compound `CCOc1ccc2[nH]c(=O)c(CN(Cc3nnnn3Cc3ccccc3)CC3CCCO3)cc2c1` (stereo unspecified), the inhibition is 13%.

On to `Cc1noc(C)c1C(=O)N(CC(=O)NC1CCCC1)Cc1ccccc1F`, for which the inhibition was 26.2%.

As to `CCOC(=O)C1CCN(C(=O)COc2cc(C)c(Br)c(C)c2)CC1`, the inhibition is 15.8%.

Turning to `O=C(NCc1ccccc1)[C@@H]1CSC2c3ccccc3C(=O)N21` (stereo partly specified), the inhibition was 67.1% (active).

For `Cc1ccc(CNC(=O)CN2CCN(Cc3ccc(Cl)cc3)C2=O)cc1`, the inhibition is 17.5%.

For `CC/C(=N/Nc1ccccc1)c1cnnc(SC)n1`, the inhibition is 59% (active).

For the compound `Cc1nc2cc(NC(=O)NCc3ccccc3)ccc2o1`, the inhibition is -5.6%.

Regarding `CC(=O)Nc1ccc(NC(=O)c2sc3nc4c(c(-c5ccc(C)cc5)c3c2N)CCC4)cc1`, the inhibition was -4.6%.

Take `FC(F)(F)c1cnc(Oc2ccccc2-c2nnc(-c3ccc(Cl)cc3)o2)c(Cl)c1`: the inhibition was 81.1% (active).

In the case of `CC(=O)Nc1ccc(NC(=O)CN2CCCC(C)C2)c(Cl)c1` (stereo unspecified), the inhibition is 18.3%.

`O=C(NCC12CC3CC(C1)CC(CNC(=O)N1CCCC1)(C3)C2)N1CCCC1`: the inhibition was -12.3%.

These data come from PubChem BioAssay AID777 (Sanford-Burnham Center for Chemical Genomics, 2007).
